# Compound activity (PubChem BioAssay)
# Tau ThT inhib: tau fibrillization inhibition (ThT binding). recombinant tau K18 P301L, heparin-induced fibrillization, ThT fluorescence. Potency, µM (highest dose often 57.4 µM), for the others: at the highest dose activity, negative = inhibition, hits mostly inhibitors. actives 2.1% (n = 270,000). AID 1460; also: nearly all actives have a fitted effect of over 55% in size
# Target sequence (P10636 561-689 P618L limits assumed): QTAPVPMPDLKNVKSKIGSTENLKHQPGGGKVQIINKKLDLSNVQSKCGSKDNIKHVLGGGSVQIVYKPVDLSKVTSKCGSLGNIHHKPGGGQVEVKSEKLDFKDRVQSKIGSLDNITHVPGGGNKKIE
#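 Aggregation was driven by heparin (20 uM final) acting on recombinant tau […] bearing P301L in 100 mM sodium acetate pH 7; fibrils were detected with Thioflavin T.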
# TR SRC2 fluor cs: Texas Red fluorescence interference in TRb-SRC2 counter-screen; TRb/SRC2 Texas Red total fluorescence interference; Potency, µM (titrated, usually from 106 µM), for the others: top-dose fluorescence change, negative = quenching; actives 0.29% (n = 280,000); AID 1479; active = well fitted curve in either direction with a large enough effect; inconclusive = small, poorly fitted or top-dose-only effect
#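 Human TRβ ligand-binding domain (0.6 uM) and Texas Red SRC2 peptide (20 nM) in Tris buffer with 1 uM T3 and 5% DMSO were incubated with pinned compound for 5 hr at ambient temperature. Total fluorescence was computed as S + 2P (555/632 nm).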
# Tau FP inhib: tau fibrillization inhibition (FP) | P10636 | K18 P301L tau heparin fibrillization, Alexa594 FP, 6 h | AID 1468 | Potency, µM (titrated, usually from 57.7 µM), inactives show at the top dose activity, negative = inhibition, usual class: inhibitors | actives 0.39% (n = 280,000); also: nearly all actives have a fitted effect of over 55% in size
#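 Compound effects on tau fibrillization are measured by Alexa 594 fluorescence polarization (ex 555, em 632 nm). K18 P301L tau is used at 15 uM with 0.24 uM labeled tracer, and 20 uM heparin induces aggregation over 6 hr at 37 C.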
# TRb SRC2 PPI: TRbeta-SRC2 interaction inhibition; Potency, µM (series often up to 106 µM), for the others: at the highest dose activity change, negative = inhibition, most hits filed as inhibitors; P10828; AID 1469; actives 0.065% (n = 280,000); TRbeta-SRC2 peptide binding, fluorescence polarization; receptor liganded with 1 µM T3;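 also: plate controls were bound peptide for no effect and peptide without receptor for full effect; nearly all actives have a fitted effect of over 50% in size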
#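 Fluorescence polarization of 20 nM Texas Red SRC2 peptide (20-aa NR interaction domain) bound to 0.6 uM human TRb ligand-binding domain, with 1 uM T3, after 5 hr at ambient temperature; inhibition seen as decreased polarization.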
# Tau fluor counter: counter-screen for tau fibril formation inhibitors | actives 0.93% (n = 280,000) | tau K18 P301L Alexa594 fluorescence, heparin fibrillization | Potency, µM (top dose mostly 57.7 µM), for the others: at the highest dose activity change, negative = decrease; also: nearly all actives have a fitted effect of over 55% in size
#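 Human tau K18 P301L (15 uM unlabeled, 0.24 uM Alexa 594-labeled) in 100 mM sodium acetate pH 7 with 20 uM heparin, 6 hr at 37 C. ThT 30 uM added, 1 hr ambient; Alexa 594 FP and total fluorescence read at 555/632 nm.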
# RGS12 GoLoco inh: blocks human Gai1 binding to RGS12 GoLoco peptide, red readout; Gai1:RGS12 GoLoco peptide FP, rhodamine, 10 min; Potency, µM (highest dose often 61.6 µM), for inactives: at the top dose activity, negative = inhibition, most hits filed as inhibitors; AID 880; actives 0.44% (n = 230,000); active = well fitted inhibition curve with a large enough effect, not every such curve was filed as active; inactive = no such curve, though single readings can be large or run the other way; also: nearly all actives have a fitted effect of over 30% in size
# Target sequence (P63096 whole entry, looked up): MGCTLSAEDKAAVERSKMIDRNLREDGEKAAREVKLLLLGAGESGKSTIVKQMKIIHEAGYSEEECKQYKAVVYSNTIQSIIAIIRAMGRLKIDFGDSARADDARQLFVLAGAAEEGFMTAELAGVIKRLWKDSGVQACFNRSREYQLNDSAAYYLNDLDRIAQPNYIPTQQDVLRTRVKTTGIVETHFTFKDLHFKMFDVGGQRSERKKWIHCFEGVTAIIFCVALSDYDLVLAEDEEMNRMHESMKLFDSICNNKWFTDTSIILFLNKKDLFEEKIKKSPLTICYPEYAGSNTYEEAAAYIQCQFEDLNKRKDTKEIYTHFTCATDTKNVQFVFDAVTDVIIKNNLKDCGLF
# An asterisk follows results filed as active; u = inconclusive; x = not tested or not shown; [ ] = another dose, or the depositor's remark. Hits are enriched below; roughly 3.2% of the tested compounds scored in any of these assays. Unless noted, calls follow the shape of the dose curve; as a rule, active = well fitted curve in the direction sought with a large enough effect; inconclusive = small, poorly fitted or top-dose-only effect, or another doubt; inactive = no such curve, though single readings can be large; an effect the other way counts as inactive or inconclusive. Unless noted, % is scaled to controls: 0 for no effect and ±100 for the full control effect; potency is read from the fitted curve at half-maximal effect.
SMILES,Tau ThT inhib,TR SRC2 fluor cs,Tau FP inhib,TRb SRC2 PPI,Tau fluor counter,RGS12 GoLoco inh
CO[C@@H]1COC(=O)CC=C[C@@H](C)[C@@H]2C=C[C@@H](O)[C@@H](COC(=O)C/C=C\[C@H]1C)O2,-1%[11.5 µM],0%[11.2 µM],-3%[11.6 µM],-3%[11.2 µM],0%[11.6 µM],x
COC(=O)C1=C[C@@H](C(=O)OC)C2C3=C(C(=O)[C@]2(CC(C)C)NC(=O)c2ccccc2)[C@H](C)n2c(=O)n(C)c(=O)n2[C@@H]3C1 (stereo partly specified),x,-1%,x,-5%,x,x
CCc1ccc(Nc2cc(C(=O)NCCCN(C)c3ccccc3)c3ccccc3n2)cc1,-8%,-4%,1%,-9%,u,x
COc1ccc(-c2nnc3n2N=C(c2cc(OC)ccc2OC)CS3)c(OC)c1,x,-2%,x,0%,x,x
O=C(NCc1ccccc1)c1ccc2c(=O)[nH]c3c(C(=O)NCC4CCCO4)sc(=S)n3c2c1 (stereo unspecified),14µM*,-17%,11%,2%,u,6%
CCN(CC)C(=O)COC(=O)c1cc(-c2ccco2)nc2ccccc12,u,35µM*[quencher],-8%,1%,-12%,38%
O=C1C[C@@H](O)[C@@H](O)[C@@H]2[C@H]3C(=O)N(c4ccc(F)cc4F)C(=O)[C@@H]3CC[C@@H]12,-9%[11.5 µM],-1%[11.2 µM],-6%[11.6 µM],0%[11.2 µM],0%[11.6 µM],x
c1coc(-c2nc3ccccc3nc2-c2ccco2)c1,16µM*,-29%,u,4%,u,-13%
COC(=O)[C@H](COC(C)(C)C)NC(=O)O[C@H]1C(=O)c2cc(OC)ccc2O[C@@H]1c1ccc(OC)c(Br)c1,-8%,0%,-2%,0%,-15%,6%
CCC(=O)OCCNc1cc(SCCC(=O)OC)c2nonc2c1[N+](=O)[O-],7.9µM*,u,u,-1%,u,-11%
N=C1CCCN1c1ccccc1O,-1%,2%,1%,0%,-4%,3%
N#C/C(=C\c1ccc([N+](=O)[O-])o1)c1nc2ccccc2[nH]1,7.1µM*,6%,u,2%,11µM*[quencher],16%
Cc1c(Cl)cccc1NC(=S)N1CCCN(Cc2ccccc2F)C1,-2%,0%,-9%,-4%,u,9%
CCOc1ccc(-c2n[nH]c(C)c2-c2ccccc2OC)c(O)c1,0%,1%,4%,12%,-6%,12%
CCOc1ccc(-c2nc(N)ncc2Oc2ccc(OC)cc2)c(O)c1,u,-1%,u,4%,u,-4%
C[n+]1cccc2ccc3c(c21)OC(N)=C(C#N)C3c1ccccc1 (stereo unspecified),x,1%,-6%,3%,-2%,-20%
Cc1cc(N2CCOCC2)ccc1/C=C\[N+](=O)[O-],11µM*,-2%,13%,-4%,u,20%
CC(C)(C)OC(=O)NCc1ccc(NC(=O)c2nc[nH]c2C(=O)N[C@@H](Cc2ccccc2)C(=O)OCc2ccccc2)cc1,5%,-3%,10µM*,1%,u,8%
Nc1cc(Cl)c(O)c(Cl)c1,x,u,x,-13%[201 µM],x,x
NC(=O)c1sc2nc3c(c(-c4ccco4)c2c1N)CCC3,u,-4%,4%,-9%,-18%,1%
CCCCN(CCCC)CCCNC(=O)c1cc(-c2ccc(Cl)s2)nc2ccccc12,-15%,0.79µM*[quencher],-10%,-10%,u,x
OC[C@@H]1[C@@H](c2ccc(F)cc2)C(c2ccc(F)cc2)=NN1c1ccccc1,u,-4%,-1%[81.3 µM],1%,28µM*[quencher],11%[88.7 µM]
C[C@]12CC[C@@H](O)C[C@@H]1CC[C@@H]1[C@@H]2CC[C@]2(C)C=CC[C@@H]12,-13%,-1%,-1%,1%,-5%,3%
CN1/C(=C\C(=S)NC(=O)c2ccc([N+](=O)[O-])cc2)C(C)(C)c2ccccc21,u,6%,3%,10%,-3%,81%
c1ccc2c[n+](CCCC[n+]3ccc4ccccc4c3)ccc2c1,x,x,x,x,x,2%[14.2 µM]
